Out of some 1,900 compounds screened, about 50 (3%) showed an effect of 50% or more. This excerpt belongs to a sample that is enriched for strong results.

The target in this assay is p38/MK2 protein–protein interaction (VF-p38α / GST-MK2) (Homo sapiens, UniProt Q16539). As to the kind of experiment: primary screen, percent of control activity; higher = less effect of the substance. On the set-up: species or system HEK293T cell lysate transfected with VF-p38α and GST-MK2; unclear (methods say 'quintuplet replicates'). The gist of the method: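 Lysate of HEK293T cells transfected with Flag-tagged p38α and GST-MK2, complex detected by TR-FRET with anti-Flag-Tb and anti-GST-d2 antibodies. Five replicates per compound. Signal normalised to percent of DMSO control.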
Chain of p38/MK2 protein–protein interaction (VF-p38α / GST-MK2) (Q16539 2-360 limits assumed): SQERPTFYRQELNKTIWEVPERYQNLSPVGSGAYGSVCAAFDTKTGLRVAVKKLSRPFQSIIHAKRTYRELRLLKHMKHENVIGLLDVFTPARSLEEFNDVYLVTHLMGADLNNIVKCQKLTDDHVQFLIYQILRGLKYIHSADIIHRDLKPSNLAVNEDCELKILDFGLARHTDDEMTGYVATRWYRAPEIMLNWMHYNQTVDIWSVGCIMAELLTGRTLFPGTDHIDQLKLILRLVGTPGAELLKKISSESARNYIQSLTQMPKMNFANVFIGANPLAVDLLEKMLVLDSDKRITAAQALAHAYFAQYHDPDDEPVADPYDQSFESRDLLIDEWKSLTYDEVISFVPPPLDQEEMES
On to `Cc1cc(C(=O)CN2CCCC2)c(C)n1-c1ccc(F)cc1`, for which the Pct of control is 88.5%.
As to `Cc1c(NC(=O)c2ccc(C(C)(C)C)cc2)cccc1-c1cn(C)c(=O)c(Nc2ccc(C(=O)N3CCOCC3)cc2)n1`, the Pct of control was found to be 104%.
As to `COc1ccc(CCC(=O)c2c(O)cc(OC3OC(CO)C(O)C(O)C3OC3OC(C)C(O)C(O)C3O)cc2O)cc1O` (centres unmarked), the Pct of control came to 94.3%.
`Cc1cc([N+](=O)[O-])ccc1NS(=O)(=O)c1cc(Cl)ccc1Cl` registered a Pct of control of 87.8%.
`COC(=O)Nc1nc2ccc(Sc3ccccc3)cc2[nH]1`: the Pct of control is 96.8%.
In the case of `COc1cc2nc(N3CCN(C(=O)C4COc5ccccc5O4)CC3)nc(N)c2cc1OC.CS(=O)(=O)O` (centres unmarked), the Pct of control came to 41.5%.
As for `CCOc1ccc(NC(C)=O)cc1`, the figure is 97.7%; as for `CN(C)CCCN1c2ccccc2Sc2ccc(Cl)cc21.Cl`, 90.9%.
On to `CCc1ccc(CCOc2ccc(CC3SC(=O)NC3=O)cc2)nc1` (centres unmarked), for which the Pct of control is recorded as 97.3%.
Compound `CN(C)CC(c1ccc(O)cc1)C1(O)CCCCC1` (centres unmarked) had a Pct of control of 98.6%.
For the compound `CCCCCCNC(=O)n1cc(F)c(=O)[nH]c1=O`, the Pct of control came to 110%.
`Cc1ccc(Nc2nccc(N(C)c3ccc4c(C)n(C)nc4c3)n2)cc1S(N)(=O)=O` registered a Pct of control of 84.3%.
In turn, `CN(C)C1C(=O)C(C(N)=O)=C(O)C2(O)C(=O)C3=C(O)c4c(O)cccc4C(C)(O)C3C(O)C12` (centres unmarked) yielded a Pct of control of 90.8%.
`Cl.O=C(O)Cc1cccc(OCCCN(Cc2cccc(C(F)(F)F)c2Cl)CC(c2ccccc2)c2ccccc2)c1` gave a Pct of control of 39.4%.
Regarding `O=c1[nH]c2ccccc2n1CCCN1CCC(n2c(=O)[nH]c3cc(Cl)ccc32)CC1`, the Pct of control was 91.8%.
As for `CN1CCN(c2nc(C3=C(c4c[nH]c5ccccc45)C(=O)NC3=O)c3ccccc3n2)CC1`, the figure is 109%; as for `CN1C(C(=O)Nc2ccccn2)=C(O)c2sc(Cl)cc2S1(=O)=O`, 94.2%.
As for `CC(=O)Oc1cc2c(s1)CCN(C(C(=O)C1CC1)c1ccccc1F)C2` (centres unmarked), the figure is 87.9%.
`O=NN(CCCl)C(=O)NC1CCCCC1` registered a Pct of control of 82.9%.
Regarding `CCOc1ccccc1-n1c(C(C)N2CCN(C(=O)COc3ccc(Cl)cc3)CC2)nc2ccccc2c1=O` (centres unmarked), the Pct of control is reported as 100%.
With `Cc1cc(C(C#N)c2ccc(Cl)cc2)c(Cl)cc1NC(=O)c1cc(I)cc(I)c1O` (centres unmarked), the Pct of control stood at 45.2%.
`O=C(c1ccc(F)cc1)C1CCN(CCn2c(=O)[nH]c3ccccc3c2=O)CC1` had a Pct of control of 84.3%.
The compound `Cl.O=S(=O)(c1cccc2cnccc12)N1CCCNCC1` had a Pct of control of 93.6%.
As to `Cc1nc(NC(=O)N2CCCC2C(N)=O)sc1-c1ccnc(C(C)(C)C(F)(F)F)c1` (centres unmarked), the Pct of control is 108%.
In the case of `CC(C)c1onc(-c2c(Cl)cccc2Cl)c1COc1ccc(C=Cc2cccc(C(=O)O)c2)c(Cl)c1`, the Pct of control was determined as 16.5%.
Turning to `O=c1c(O)c(-c2cc(O)c(O)c(O)c2)oc2cc(O)cc(O)c12`, the Pct of control was found to be 43.2%.
Turning to `CCOc1nc2cccc(C(=O)O)c2n1Cc1ccc(-c2ccccc2-c2nn[nH]n2)cc1`, the Pct of control stood at 95%.
On to `CN(c1ncccc1CNc1nc(Nc2ccc3c(c2)CC(=O)N3)ncc1C(F)(F)F)S(C)(=O)=O.Cl`, for which the Pct of control came out at 76.7%.
Compound `O=C1c2c(O)cccc2C(C2OC(CO)C(O)C(O)C2O)c2cc(CO)cc(O)c21` (centres unmarked) gave a Pct of control of 92%.

Source of the values: article PMC12751014, “Non-Catalytic Inhibitors of the p38/MK2 Interface: Repurposing Approved Drugs to Target Neuroinflammation in Alzheimer’s Disease” (Journal of Medicinal Chemistry, 2025).
